Experimental data: PubChem BioAssay AID1159580 (chemical genetic matrix, 2015)
Values joined by “and” are separate entries in the source; they are usually repeats but may differ in a detail not shown here. Identical values can stand only once. Out of some 5,500 compounds screened, about 2,000 (36%) were called active. Roughly 18% stayed inconclusive and do not appear here. Rule as the data show it: active = normalized growth mostly below about 0.91 (no sharp cut-off); inconclusive = no clear call, values can overlap the other calls; inactive = mostly above about 0.92. Some of the results follow.

Assay: chemical genetic growth profiling, strain panel (AID 1159580);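 also: tested at 20 µM; growth read once vehicle control cultures reached saturation at 30 °C; 1 = growth at the plate median or of vehicle wells; lower values mean less growth of the strain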
Conditions: S. cerevisiae deletion strains, growth OD

Measured: normalized growth

C=NC(C(=O)NC1C(=O)N2C1SC(C)(C)C2C(=O)O)c1ccccc1 (configuration not stated)
inactive: locus YAL013W, strain DEP1, hits give low values 1.01 | locus YAL021C, strain ccr4, hits give low values 0.991 | locus YAL026C, strain drs2, hits give low values 0.994 | locus YAL030W, strain snc1, hits give low values 1 | locus YBL061C, strain skt5, hits give low values 1.02 | locus YBR009C, strain hhf1, hits give low values 0.994 | locus YBR021W, strain FUR4, hits give low values 0.999 | locus YBR023C, strain chs3, hits give low values 0.995 | locus YBR171W, strain sec66, hits give low values 1.02 | locus YBR229C, strain ROT2, hits give low values 1 | locus YBR231C, strain swc5, hits give low values 1.02 | locus YBR279W, strain paf1, hits give low values 1 | locus YCL011C, strain gbp2, hits give low values 0.989 | locus YCL016C, strain dcc1, hits give low values 0.986 | locus YCL029C, strain bik1, hits give low values 1.02 | locus YCL061C, strain MRC1, hits give low values 0.991 | locus YCL069W, strain vba3, hits give low values 1.01 | locus YCR088W, strain abp1, hits give low values 1 | locus YDL005C, strain med2, hits give low values 0.998 | locus YDL035C, strain GPR1, hits give low values 1.01 | locus YDL040C, strain nat1, hits give low values 1.01 | locus YDL074C, strain BRE1, hits give low values 0.986 | locus YDL101C, strain DUN1, hits give low values 1.01 | locus YDL134C, strain PPH21, hits give low values 1.01 | locus YDL185W, strain tfp1, hits give low values 1.01 | locus YDL192W, strain arf1, hits give low values 1.01 | locus YDR001C, strain nth1, hits give low values 0.989 | locus YDR069C, strain doa4, hits give low values 1.03 | locus YDR101C, strain arx1, hits give low values 1 | locus YDR137W, strain rgp1, hits give low values 1.01 | locus YDR150W, strain NUM1, hits give low values 1.01 | locus YDR159W, strain sac3, hits give low values 1.07 | locus YDR162C, strain NBP2, hits give low values 1.03 | locus YDR195W, strain ref2 1 | locus YDR297W, strain sur2, hits give low values 1.03 | locus YDR318W, strain mcm21, hits give low values 1.02 | locus YDR334W, strain swr1, hits give low values 1 | locus YDR335W, strain msn5, hits give low values 0.983 | locus YDR388W, hits give low values 1 | locus YDR392W, strain spt3, hits give low values 0.867 | locus YDR502C, strain sam2, hits give low values 1.02 | locus YEL003W, strain gim4, hits give low values 1 | locus YEL037C, strain rad23, hits give low values 0.994 | locus YEL061C, strain CIN8 (second series), hits give low values 0.995 | locus YEL061C, strain CIN8, hits give low values 1 | locus YER015W, strain faa2, hits give low values 0.978 | locus YER016W, strain bim1, hits give low values 1.01 | locus YER110C, hits give low values 1.01 | locus YER111C, strain swi4, hits give low values 1 | locus YER155C, strain BEM2 (second series), hits give low values 1.03 | locus YER155C, strain BEM2, hits give low values 1 | locus YER167W, strain BCK2, hits give low values 1.02 | locus YFR010W, strain ubp6, hits give low values 0.993 | locus YGL078C, strain dbp3, hits give low values 1 | locus YGL086W, strain mad1, hits give low values 1.02 | locus YGL167C, strain pmr1, hits give low values 0.992 | locus YGL173C, strain kem1, hits give low values 1.01 | locus YGL227W, strain vid30, hits give low values 0.996 | locus YGL240W, strain doc1, hits give low values 1.04 | locus YGL248W, strain PDE1, hits give low values 1.02 | locus YGL253W, strain hxk2, hits give low values 1.01 | locus YGR078C, strain PAC10, hits give low values 1.01 | locus YGR135W, strain pre9, hits give low values 1.01 | locus YGR229C, strain SMI1, hits give low values 0.977 | locus YGR252W, strain gcn5, hits give low values 1.07 | locus YHR013C, strain ard1, hits give low values 0.973 | locus YHR027C, strain rpn1, hits give low values 0.992 | locus YHR030C, strain SLT2, hits give low values 1.01 and 1 | locus YHR079C, strain IRE1 (second series), hits give low values 1.01 | locus YHR079C, strain IRE1, hits give low values 1 | locus YHR094C, strain hxt1, hits give low values 1.01 | locus YHR129C, strain ARP1, hits give low values 1.01 | locus YHR142W, strain chs7, hits give low values 0.994 | locus YHR200W, strain rpn10, hits give low values 1.03 | locus YIL066C, strain RNR3, hits give low values 1.01 | locus YIL073C, strain SPO22, hits give low values 1.07 | locus YIL125W, strain kgd1, hits give low values 1.01 | locus YIR030C, strain dcg1, hits give low values 1.02 | locus YJL092W, strain hpr5, hits give low values 0.994 | locus YJL095W, strain BCK1 (second series), hits give low values 1 | locus YJL095W, strain BCK1, hits give low values 1.01 and 0.995 | locus YJL115W, strain asf1, hits give low values 0.973 | locus YJL129C, strain trk1, hits give low values 0.991 | locus YJL134W, strain LCB3, hits give low values 1.01 | locus YJL154C, strain vps35, hits give low values 1 | locus YJL164C, strain tpk1, hits give low values 0.977 | locus YJL166W, strain qcr8, hits give low values 1.02 | locus YJL168C, strain set2, hits give low values 1.01 | locus YJL187C, strain SWE1 (second series), hits give low values 1.01 | locus YJL187C, strain SWE1, hits give low values 1.02 | locus YJR043C, strain POL32, hits give low values 0.992 | locus YJR066W, strain TOR1, hits give low values 0.988
